Among the data in PubChem BioAssay (NCI) are growth values, retold here.

The panel holds about 83,000 compounds, 20% with a hit somewhere; the sample as a whole holds those more often.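 Each cell line was grown in a 96-well plate and treated with one concentration of compound for 48 hours. Values below 10 were considered active.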 A number with no mark means an inactive call. Calls of active or inactive are those of the source.

One assay has as its system NCI-H460 lung. Kind of assay: NCI-60 one-dose screen, 48 h (100 = growth as untreated, 0 = no growth, -100 = all killed). As to conditions: 10 µM unless noted.
In the case of `Cc1cc(-c2nc3ccccc3s2)ccc1NC(=O)COc1ccc(Cl)cc1`, the growth was 92.8%.

With `C[C@H](CCC(=O)O)[C@H]1CC[C@H]2[C@@H]3CC[C@@H]4/C(=C\c5ccco5)C(=O)/C(=C\c5ccco5)C[C@]4(C)[C@H]3CC[C@]12C`, the growth is 81.9%.

`COc1cc2c(c(OC)c1OC)-c1ccc(N=NC(N)=S)c(=O)cc1[C@@H](NC(C)=O)CC2`: the growth was 3.1% (active).

Consider `c1ccc(CSc2ncnc3nc[nH]c23)nc1`, for which the growth was 104%.

In the case of `CC(=O)Nc1ccc2c(c1)c(NC(C)=O)nn2C(=O)Nc1ccc(Cc2ccccc2)cc1`, the growth is 76.4%.

Consider `COc1cc2c(=O)n(CC3CCCCC3)c3c4cc[nH]c4ncc3c2cc1OC`, for which the growth was 21.1%.

Take `COC1/C=C\OC2(C)Oc3c(C)c(O)c4c(O)c(c(CN(C)CCO)c(O)c4c3C2=O)NC(=O)/C(C)=C\C=C/C(C)C(O)C(C)C(O)C(C)C(OC(C)=O)C1C` (stereo unspecified): the growth is 103%.

For `Cc1cc(N/N=C/c2nc(-c3ccc(Cl)cc3)oc2C)c2cc(Cl)ccc2n1`, the growth was -62.5% (active).

As to `C=C1CC[C@@H]2[C@](C)(COC(C)=O)[C@H](OC(C)=O)CC[C@@]2(C)[C@@H]1CC(NCc1ccc(F)cc1)C1=CCOC1=O` (stereo partly specified), the growth was 55.2%.

On to `Cn1c2c(Cl)c(Cl)ccc2c2ccn3c(=O)c4ccccc4nc3c21`, for which the growth is 104%.

On to `CCOC(=O)Cc1cnn(C)c1NC(=O)c1ccc(Cl)cc1NC(C)=O`, for which the growth was 119%.

As for `COc1ccc(-c2cc(NC(=O)Nc3ccc(O)cc3)no2)cc1`, the growth is 86.2%.

Take `S=c1[nH]nc(CSc2ncnc3c2c(-c2ccccc2)cn3-c2ccc(Cl)cc2)o1`: the growth was 99.4%.

For the compound `COc1c(Cl)cc(Cl)cc1Cl`, the growth was 97.8%.

As to `COc1ccc(-c2nn(-c3ccccc3)cc2/C=C/C(=O)OCc2cn(-c3ccc(F)c(Cl)c3)nn2)cc1`, the growth is 96.7%.

Take `COc1ccc2c(c1)C(=O)/C(=C/c1cccc(OCC(=O)Nc3nc4c(s3)CCCC4)c1)O2`: the growth is 71.3%.

For `CCN(CC)CC(C)Nc1ccc([N+](=O)[O-])c2sc3ccccc3c(=O)c12` (stereo unspecified), the growth was 9.64% (active).

`Cc1nn(-c2ccccc2)c2nc(C)n(-c3ccc(Br)cc3)c(=O)c12`: the growth was 7.92% (active).

Take `OC(c1cc(-c2ccccc2)nc2ccc(Cl)cc12)C1CCCCN1` (stereo unspecified): the growth was -16.8% (active).

For `COc1ccc(S(=O)(=O)NCCNc2nccc(-c3c(-c4cccc([N+](=O)[O-])c4)nc4sccn34)n2)cc1`, the growth was 87.3%.

Regarding `COc1ccc(Cl)cc1Nc1nc(C(F)(F)F)ccc1C(=O)N/N=C/c1cccnc1`, the growth was 33.6%.

Turning to `COc1ccc(-c2nn(-c3ccccc3)cc2/C=C2\SC(=O)NC2=O)cc1`, the growth is 97.5%.

Take `Cc1ccc2c(c1)C(=O)c1c-2c(OCCCN(C)C)nc2ccccc12`: the growth was -8.22% (active).

On to `Cc1ccc(-c2nc(/C=N/Nc3cc(C)nc4ccc(Br)cc34)c(C)o2)cc1`, for which the growth was -81% (active).

For the compound `CCCCNP1(NCCCC)=NP(NCCCC)(NCCCC)=NP(NCCCC)(NCCCC)=NP(NCCCC)(NCCCC)=N1`, the growth was -8.78% (active).

As to `COc1ccc(-n2cc(-c3ccccc3)c3c(SCC(=O)N/N=C/c4ccc([N+](=O)[O-])cc4)ncnc32)cc1`, the growth is 113%.

For `Nc1cccc(-c2nc3sccn3c2-c2ccnc(NCCCNS(=O)(=O)c3ccc(C(F)(F)F)cc3)n2)c1`, the growth was 2.98% (active).

For `CCN(CC)CC(O)c1cc(-c2ccc(Cl)cc2)nc2c(C)c(Cl)ccc12` (stereo unspecified), the growth is -86% (active).

With `O=C1/C(=C/c2ccc(F)cc2)CN(C(=O)CCN2CCC(=NO)CC2)C/C1=C\c1ccc(F)cc1`, the growth is -26.9% (active).

Regarding `CC(C)C1=C[C@@]23CC[C@@H]4[C@](C)(CCC[C@@]4(C)C(=O)OCC#CCN4CCCC4)[C@H]2C[C@@H]1[C@H]1C(=O)OC(=O)[C@H]13`, the growth is 103%.

Regarding `Cc1ccc2c(c1)C(=O)/C(=C/c1ccc(OCC(=O)c3ccccc3)cc1)O2`, the growth was 108%.

For `Cc1ccc2c(c1)n([O-])c1cc(Cl)ccc1[n+]2=O`, the growth is 114%.

Consider `COc1ccccc1/C=C(/C(=O)c1ccccc1)c1ccccc1`, for which the growth is 93.6%.

As to `COc1nc2c(cc1S(=O)(=O)c1ccccc1)CCc1c-2cnn1-c1ccc(Cl)cc1`, the growth is 99.2%.

For `CNc1cc2nc3cc(NC)c(C)cc3cc2cc1C`, the growth was -85.8% (active).

With `Nc1c(C(=O)Nc2ccccc2)sc2nc3c(cc12)CN(CCc1ccccc1)CC3`, the growth was 100%.

As to `CC(C)[C@@H]1CC[C@]2(C(=O)NCCCCN=C(N)N)CC[C@]3(C)[C@H](CC[C@@H]4[C@@]5(C)CCC(=O)C(C)(C)[C@@H]5CC[C@]43C)[C@@H]12`, the growth was 58.9%.

With `CCOC(=O)c1cnc2ccc(Br)cc2c1Nc1cccc(S(=O)(=O)NC)c1`, the growth was 102%.

The next assay relates to HOP-92 NSCLC. The assay is described as above. The following applies: 10 µM unless noted.
As to `Cc1cc(-c2nc3ccccc3s2)ccc1NC(=O)COc1ccc(Cl)cc1`, the growth was 83.5%.

On to `C[C@H](CCC(=O)O)[C@H]1CC[C@H]2[C@@H]3CC[C@@H]4/C(=C\c5ccco5)C(=O)/C(=C\c5ccco5)C[C@]4(C)[C@H]3CC[C@]12C`, for which the growth was 106%.

As for `COc1cc2c(c(OC)c1OC)-c1ccc(N=NC(N)=S)c(=O)cc1[C@@H](NC(C)=O)CC2`, the growth was 69.6%.

`c1ccc(CSc2ncnc3nc[nH]c23)nc1`: the growth was 135%.

For the compound `CC(=O)Nc1ccc2c(c1)c(NC(C)=O)nn2C(=O)Nc1ccc(Cc2ccccc2)cc1`, the growth was -42.8% (active).

Take `COc1cc2c(=O)n(CC3CCCCC3)c3c4cc[nH]c4ncc3c2cc1OC`: the growth is 1.65% (active).

Regarding `COC1/C=C\OC2(C)Oc3c(C)c(O)c4c(O)c(c(CN(C)CCO)c(O)c4c3C2=O)NC(=O)/C(C)=C\C=C/C(C)C(O)C(C)C(O)C(C)C(OC(C)=O)C1C` (stereo unspecified), the growth was 115%.

`Cc1cc(N/N=C/c2nc(-c3ccc(Cl)cc3)oc2C)c2cc(Cl)ccc2n1`: the growth is 69.5%.

Regarding `C=C1CC[C@@H]2[C@](C)(COC(C)=O)[C@H](OC(C)=O)CC[C@@]2(C)[C@@H]1CC(NCc1ccc(F)cc1)C1=CCOC1=O` (stereo partly specified), the growth was 18.8%.

Regarding `Cn1c2c(Cl)c(Cl)ccc2c2ccn3c(=O)c4ccccc4nc3c21`, the growth is 92.7%.

As for `CCOC(=O)Cc1cnn(C)c1NC(=O)c1ccc(Cl)cc1NC(C)=O`, the growth is 91.4%.

On to `COc1ccc(-c2cc(NC(=O)Nc3ccc(O)cc3)no2)cc1`, for which the growth was 94%.

Take `S=c1[nH]nc(CSc2ncnc3c2c(-c2ccccc2)cn3-c2ccc(Cl)cc2)o1`: the growth is 92.9%.

On to `COc1c(Cl)cc(Cl)cc1Cl`, for which the growth was 116%.

In the case of `COc1ccc(-c2nn(-c3ccccc3)cc2/C=C/C(=O)OCc2cn(-c3ccc(F)c(Cl)c3)nn2)cc1`, the growth is 101%.

As for `COc1ccc2c(c1)C(=O)/C(=C/c1cccc(OCC(=O)Nc3nc4c(s3)CCCC4)c1)O2`, the growth was -74.8% (active).

Consider `CCN(CC)CC(C)Nc1ccc([N+](=O)[O-])c2sc3ccccc3c(=O)c12` (stereo unspecified), for which the growth was 7.52% (active).

As to `Cc1nn(-c2ccccc2)c2nc(C)n(-c3ccc(Br)cc3)c(=O)c12`, the growth is 56.3%.

Consider `OC(c1cc(-c2ccccc2)nc2ccc(Cl)cc12)C1CCCCN1` (stereo unspecified), for which the growth is 6.52% (active).

With `COc1ccc(S(=O)(=O)NCCNc2nccc(-c3c(-c4cccc([N+](=O)[O-])c4)nc4sccn34)n2)cc1`, the growth is 87.5%.

As to `COc1ccc(Cl)cc1Nc1nc(C(F)(F)F)ccc1C(=O)N/N=C/c1cccnc1`, the growth was 56.8%.

Consider `COc1ccc(-c2nn(-c3ccccc3)cc2/C=C2\SC(=O)NC2=O)cc1`, for which the growth is 96.6%.

With `Cc1ccc2c(c1)C(=O)c1c-2c(OCCCN(C)C)nc2ccccc12`, the growth is -10.7% (active).

Consider `Cc1ccc(-c2nc(/C=N/Nc3cc(C)nc4ccc(Br)cc34)c(C)o2)cc1`, for which the growth was 18.9%.

For `CCCCNP1(NCCCC)=NP(NCCCC)(NCCCC)=NP(NCCCC)(NCCCC)=NP(NCCCC)(NCCCC)=N1`, the growth is -24.3% (active).

With `COc1ccc(-n2cc(-c3ccccc3)c3c(SCC(=O)N/N=C/c4ccc([N+](=O)[O-])cc4)ncnc32)cc1`, the growth is 98.3%.

On to `Nc1cccc(-c2nc3sccn3c2-c2ccnc(NCCCNS(=O)(=O)c3ccc(C(F)(F)F)cc3)n2)c1`, for which the growth is 71.4%.

With `CCN(CC)CC(O)c1cc(-c2ccc(Cl)cc2)nc2c(C)c(Cl)ccc12` (stereo unspecified), the growth is -46.8% (active).

`O=C1/C(=C/c2ccc(F)cc2)CN(C(=O)CCN2CCC(=NO)CC2)C/C1=C\c1ccc(F)cc1`: the growth is -5.42% (active).

For the compound `CC(C)C1=C[C@@]23CC[C@@H]4[C@](C)(CCC[C@@]4(C)C(=O)OCC#CCN4CCCC4)[C@H]2C[C@@H]1[C@H]1C(=O)OC(=O)[C@H]13`, the growth was 94.1%.

With `Cc1ccc2c(c1)C(=O)/C(=C/c1ccc(OCC(=O)c3ccccc3)cc1)O2`, the growth was 66.8%.

As to `Cc1ccc2c(c1)n([O-])c1cc(Cl)ccc1[n+]2=O`, the growth was 81.9%.

For `COc1ccccc1/C=C(/C(=O)c1ccccc1)c1ccccc1`, the growth is 75.7%.

For `COc1nc2c(cc1S(=O)(=O)c1ccccc1)CCc1c-2cnn1-c1ccc(Cl)cc1`, the growth is 80.3%.

As for `CNc1cc2nc3cc(NC)c(C)cc3cc2cc1C`, the growth is 11.7%.

As for `Nc1c(C(=O)Nc2ccccc2)sc2nc3c(cc12)CN(CCc1ccccc1)CC3`, the growth is 75.5%.

`CC(C)[C@@H]1CC[C@]2(C(=O)NCCCCN=C(N)N)CC[C@]3(C)[C@H](CC[C@@H]4[C@@]5(C)CCC(=O)C(C)(C)[C@@H]5CC[C@]43C)[C@@H]12`: the growth was 57.6%.

As to `CCOC(=O)c1cnc2ccc(Br)cc2c1Nc1cccc(S(=O)(=O)NC)c1`, the growth was 102%.
